According to PubChem BioAssay AID2221 (Broad Institute, 2009):
The whole screen tested about 290,000 compounds, of which about 2,200 (0.76%) were called active. The sample as a whole holds a higher share of actives than the screen did. Unmarked numbers belong to inactive results. Rule as the data show it: active = inhibition above about 30%; inconclusive = no clear call, values can overlap the other calls; inactive = below that.

What follows are compounds tested against Protein RecA (Mycobacterium tuberculosis (strain ATCC 25618 / H37Rv)) (UniProt P9WHJ3) (assay: Mtb RecA intein splicing inhibitors, primary screen, biochemical, fluorescence, HTS (AID 2221;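 also: 0% = vehicle wells and 100% = reference inhibitor control wells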)). Details: cell-free RecA intein splicing, active compounds read high, concentration not given here.
Protein RecA (Mycobacterium tuberculosis (strain ATCC 25618 / H37Rv)), sequence (P9WHJ3 whole entry, looked up): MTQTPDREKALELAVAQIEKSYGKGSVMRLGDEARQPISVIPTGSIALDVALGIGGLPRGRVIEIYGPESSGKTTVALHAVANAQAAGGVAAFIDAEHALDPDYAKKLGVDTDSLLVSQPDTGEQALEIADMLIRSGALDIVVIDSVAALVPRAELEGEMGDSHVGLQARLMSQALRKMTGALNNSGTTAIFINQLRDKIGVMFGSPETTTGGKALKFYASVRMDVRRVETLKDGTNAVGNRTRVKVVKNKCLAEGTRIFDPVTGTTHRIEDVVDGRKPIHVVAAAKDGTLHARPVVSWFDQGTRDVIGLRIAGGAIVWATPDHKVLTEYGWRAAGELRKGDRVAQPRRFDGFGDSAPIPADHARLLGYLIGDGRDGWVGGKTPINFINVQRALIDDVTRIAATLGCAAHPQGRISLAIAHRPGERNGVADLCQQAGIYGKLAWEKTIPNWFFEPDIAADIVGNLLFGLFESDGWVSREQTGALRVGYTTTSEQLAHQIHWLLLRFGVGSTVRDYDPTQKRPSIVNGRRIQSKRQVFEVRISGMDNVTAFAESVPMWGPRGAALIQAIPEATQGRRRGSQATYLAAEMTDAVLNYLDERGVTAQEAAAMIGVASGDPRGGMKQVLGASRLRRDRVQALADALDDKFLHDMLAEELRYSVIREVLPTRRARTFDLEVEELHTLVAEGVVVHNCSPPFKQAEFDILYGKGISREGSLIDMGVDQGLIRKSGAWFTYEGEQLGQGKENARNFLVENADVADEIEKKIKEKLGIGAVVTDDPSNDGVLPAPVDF
In the case of `C=CCOc1ccc(/C=C2/C(=O)ON=C2C)cc1OCC`, the inhibition is reported as 0.545%. `CCOC(=O)c1ccc(NC(=O)c2cc(=O)[nH]c3ccccc23)cc1` showed an inhibition of -5.09%. For `CN(c1ccc(OCC(=O)O)cc1)S(=O)(=O)c1ccc2ccccc2c1`, the inhibition was 1.36%. `CSc1ccc(S(=O)(=O)NCC(=O)OCC(=O)NC2(C#N)CCCCC2)cc1[N+](=O)[O-]` was tested, and the inhibition was 1.65%. Work on `COc1cccc(N2C(=O)CN(Cc3ccccc3)C2=S)c1` yielded an inhibition of 0.665%. `O=[N+]([O-])c1ccc2nc(-c3ccccn3)[nH]c2c1` was tested, and the inhibition was 0.606%. Work on `COc1ccc2cc1Oc1ccc(cc1)C[C@H]1c3cc(c(OC)cc3CCN1C)Oc1c(O)c(OC)cc3c1[C@H](C2)N(C)CC3` yielded an inhibition of -4.49%. With `COc1ccc(N=C(C)c2sc3ccccc3c2O)cc1` the inhibition was 0.51%. `O=C(CN1CCc2cc3c(cc2C1)OCCCO3)Nc1ccccc1` showed an inhibition of 1.99%. Compound `Cc1ccc(CNC(=O)COc2ccc3c(c2)CCC3)cc1` has an inhibition of 1.94%. With `COC(=O)CC1=NN(c2ccccc2)C(=O)C1` the inhibition was 76.6% (active). With `CCCCCCCCCCOC(=O)Cn1c(COc2cccc(OC)c2)[n+](C)c2ccccc21` the inhibition was 51.1% (active). Compound `O=C(CSc1nc(Nc2ccccc2)nc(N2CCOCC2)n1)Nc1cc(Cl)ccc1O` has an inhibition of 2.06%. `Cc1cc(/C=C2/SC(=O)N(CC(=O)OC(C)C)C2=O)c(C)n1C` gave an inhibition of -2.4%. In the case of `Cc1ccc(NC(=O)c2cnc(SCC(=O)NCC3CCCO3)n(C)c2=O)cc1` (stereo unspecified), the inhibition is reported as 35.1% (active). `O=C(Cc1ccc2c(c1)CCCC2)Nc1ccccc1Cl` gave an inhibition of 5.79%. `CCCc1[nH]nc2c1C(C1CC=CCC1)C(C#N)=C(N)O2` (stereo unspecified) was tested, and the inhibition was 4.97%. `O=C(CN(C(=O)CNC(=O)c1cccs1)c1cccc(F)c1)NC1CCCCC1` gave an inhibition of 2.36%. In the case of `O=S(=O)(Nc1ccc(O)c2ccccc12)c1ccc(OC(F)(F)F)cc1`, the inhibition is reported as 95.2% (active). With `COCc1cc(C)n(CC(=O)NCC2CCCO2)c(=O)c1C#N` (stereo unspecified) the inhibition was -0.67%. Work on `CCC(c1nnnn1Cc1ccccc1)N(Cc1cc2cc(OC)ccc2[nH]c1=O)CC1CCCO1` (stereo unspecified) yielded an inhibition of -10.9%. In the case of `COc1ccc(-c2cc(C(F)(F)F)nc(NCc3cccnc3)n2)cc1`, the inhibition is reported as -1.1%. In the case of `Oc1ccc(/C=N/NC2=NCCCCC2)c(O)c1`, the inhibition is reported as -9.19%. With `Cc1cccc(NC(=O)c2nc(S(=O)(=O)Cc3ccccc3)ncc2Cl)c1` the inhibition was 78% (active). `COc1ccccc1C(=O)NNC(=O)CCN1C(=O)/C(=C\c2ccccc2)SC1=S` was tested, and the inhibition was 1.3%. `CCSc1ncc(Cl)c(C(=O)Nc2cc(C)ccc2C)n1` was tested, and the inhibition was -2.65%.
